Data reported in PubChem BioAssay AID588342 (National Center for Advancing Translational Sciences (NCATS), 2011).
Among all 360,000 compounds or so, about 25,000 (6.9%) were called active. A call without a number means that no potency is given here. About 9% were inconclusive and are not listed. Calls come from the whole dose curve; as a rule, active = well fitted inhibition curve with a large enough effect; inconclusive = small, poorly fitted or top-dose-only effect; inactive = flat fitted curve, though single readings scatter. Only a selection was taken, and actives are over-represented in it overall.

target: Luciferin 4-monooxygenase (Photinus pyralis) (UniProt P08659); assay: qHTS profiling assay for firefly luciferase inhibitor/activator using purifed enzyme and Km concentrations of substrates (counterscreen for miR-21 project); settings: purified FLuc, luminescence inhibition; series mostly up to 57.5 µM; note: nearly all actives have a fitted effect of over 55% in size
Method in brief: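 Purified P. pyralis luciferase (10nM final) with 10uM D-luciferin and 10uM ATP (Km levels) in 50mM Tris acetate pH 7.5, 10mM Mg acetate, 0.01% Tween-20, 0.05% BSA; qHTS 6-point titration, ~60 µM downward; luminescence read.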
Potency is the fitted concentration of half-maximal effect.

Luciferin 4-monooxygenase (Photinus pyralis), sequence (P08659 whole entry, looked up): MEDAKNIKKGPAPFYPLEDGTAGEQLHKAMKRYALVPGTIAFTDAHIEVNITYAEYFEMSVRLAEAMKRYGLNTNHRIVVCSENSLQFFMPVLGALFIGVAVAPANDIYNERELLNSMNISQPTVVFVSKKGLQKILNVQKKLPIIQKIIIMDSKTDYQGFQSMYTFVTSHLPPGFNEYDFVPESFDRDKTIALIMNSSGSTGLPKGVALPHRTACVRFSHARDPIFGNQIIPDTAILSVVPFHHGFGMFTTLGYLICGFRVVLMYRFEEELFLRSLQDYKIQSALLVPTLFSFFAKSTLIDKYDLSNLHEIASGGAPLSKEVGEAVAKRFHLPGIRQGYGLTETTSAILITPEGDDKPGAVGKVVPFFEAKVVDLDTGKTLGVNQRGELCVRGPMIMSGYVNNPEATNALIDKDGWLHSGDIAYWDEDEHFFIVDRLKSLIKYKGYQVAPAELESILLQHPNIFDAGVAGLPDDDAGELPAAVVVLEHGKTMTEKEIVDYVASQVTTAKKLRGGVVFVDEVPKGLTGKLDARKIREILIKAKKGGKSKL

**Q.** Which Potency does the source give for `COc1ccc(C(=O)CSc2c(C(C)C)cnc3c2c(=O)n(C)c(=O)n3C)cc1` here?
**A.** inactive

**Q.** How did the Potency turn out when `COc1ccc(Cl)cc1S(=O)(=O)N1CCC(c2ccncc2)CC1` was run?
**A.** inactive

**Q.** `COC(=O)c1ccc(C(=O)OC)c(NC(=S)N2CCN(c3ccc(F)cc3)CC2)c1` was tested. Which Potency did it give?
**A.** inactive

**Q.** How did the Potency turn out when `O=C(Nc1ccc(NC(=O)c2ccc3c(c2)OCO3)cc1)c1cccc(Cl)c1` was run?
**A.** inactive

**Q.** With `CC(C)(C)c1cc(C(=O)N/N=C/c2ccc([N+](=O)[O-])s2)n[nH]1` as the compound, how does the Potency read?
**A.** inactive

**Q.** Which Potency does the source give for `CCOC(=O)C(=O)Nc1nc(-c2ccccc2)c(CC)s1` here?
**A.** inactive

**Q.** Which Potency does the source give for `CCN(CC(=O)NCc1ccc(Cl)cc1)C(=O)c1c(C)noc1C` here?
**A.** inactive

**Q.** How did the Potency turn out when `CCOc1cc(/C=N/NC(=O)c2cc(-c3ccccc3)nc3ccccc23)ccc1O` was run?
**A.** 16.9 µM (active)

**Q.** Which Potency does the source give for `Cc1cccc(-n2ncc(C(=O)N3CCc4ccccc4C3)c2C2CCN(C(=O)OC(C)(C)C)CC2)c1` here?
**A.** inactive

**Q.** For `COc1cc([N+](=O)[O-])ccc1NC(=O)CN1CCCC1`, which Potency is on record?
**A.** inactive

**Q.** `COc1ccccc1CN(C)C(=O)c1cc2ccccc2o1` was tested. Which Potency did it give?
**A.** inactive

**Q.** Which Potency does the source give for `O=C(Cc1nc2ccccc2[nH]c1=O)c1ccc(Cl)cc1` here?
**A.** 0.757 µM (active)

**Q.** With `COc1ccc(CCNC(=O)c2cnc(Cl)c(Cl)c2)cc1` as the compound, how does the Potency read?
**A.** inactive

**Q.** `CN(C)S(=O)(=O)c1cccc(C(=O)OCC(=O)N2CCCC2=O)c1` was tested. Which Potency did it give?
**A.** inactive

**Q.** Which Potency does the source give for `Cc1ccc2nc(-c3ccc(NC(=O)c4cccnc4)cc3)oc2c1` here?
**A.** 5.36 µM (active)

**Q.** For `COc1ccc(NC(=O)CN(C)C(=O)c2n[nH]c3ccccc23)cc1`, which Potency is on record?
**A.** 23.9 µM (active)

**Q.** With `CCC(=O)N1CCc2cc(S(=O)(=O)NCCC(=O)Nc3cccc(C)c3C)ccc21` as the compound, how does the Potency read?
**A.** inactive

**Q.** With `O=C(NCCCN1CCOCC1)c1cc(-c2ccccc2F)no1` as the compound, how does the Potency read?
**A.** inactive

**Q.** With `Cc1cnc(NC(=O)CSc2nnc(C)s2)s1` as the compound, how does the Potency read?
**A.** inactive

**Q.** For `O=C(CN1C(=O)COc2ccc(S(=O)(=O)N3CCCCCC3)cc21)N1CCN(c2cccc(C(F)(F)F)c2)CC1`, which Potency is on record?
**A.** inactive

**Q.** How did the Potency turn out when `CCOc1ccc(-n2c(C)nc3c(cnn3-c3ccc(C)cc3)c2=O)cc1` was run?
**A.** inactive

**Q.** For `CC(=NCC1CCCO1)c1c(O)[nH]c(=O)[nH]c1=O` (configuration not stated), which Potency is on record?
**A.** inactive

**Q.** `CCOC(=O)CN1C(C(=O)c2ccccc2)=C(OC(=O)C(C)(C)C)c2ccccc2S1(=O)=O` was tested. Which Potency did it give?
**A.** inactive

**Q.** Which Potency does the source give for `O=C(COC(=O)c1c2c(nc3ccccc13)CCCC2)c1ccc(Br)s1` here?
**A.** 15.1 µM (active)

**Q.** Which Potency does the source give for `COc1cccc(NC(=O)N(Cc2cn(C)c3ccccc23)C2CCCCCC2)c1` here?
**A.** inactive

**Q.** With `COc1ccc(OCCCn2c(C)nc3cc(C)c(C)cc32)cc1` as the compound, how does the Potency read?
**A.** inactive

**Q.** With `O=C(Nc1ccn(Cc2ccccc2)n1)c1cccc(F)c1` as the compound, how does the Potency read?
**A.** 4.78 µM (active)

**Q.** Which Potency does the source give for `COc1cn(CC(=O)Nc2cccc(C)c2C)c(CN2CCCCC2)cc1=O` here?
**A.** inactive

**Q.** `CC(=O)Nc1ccc(NC(=O)CSc2ncnc3c2cnn3Cc2ccccc2)cc1` was tested. Which Potency did it give?
**A.** inactive

**Q.** How did the Potency turn out when `CC1CCN(C(=S)c2ccc(-c3ccc(Cl)cc3Cl)o2)CC1` was run?
**A.** 12 µM (active)

**Q.** `CCCC(=O)Nc1cc(C(=O)NCc2ccc(OC)cc2)ccc1S(=O)(=O)c1ccc(Cl)cc1` was tested. Which Potency did it give?
**A.** inactive

**Q.** With `COc1ccc(C2(C)ON(c3ccccc3C(F)(F)F)C2=O)cc1` (configuration not stated) as the compound, how does the Potency read?
**A.** inactive

**Q.** `COc1ccc(CCNC(=O)CCCCn2c(=O)c3ccccc3n(Cc3ccccc3C)c2=O)cc1OC` was tested. Which Potency did it give?
**A.** inactive

**Q.** Which Potency does the source give for `COC(=O)C1CCN(C(=O)c2cc(=O)[nH]c3ccccc23)CC1` here?
**A.** inactive

**Q.** `CCC(Sc1nc2n[nH]c(C)c2c(=N)n1-c1ccccc1Cl)C(=O)N(CC)CC` (configuration not stated) was tested. Which Potency did it give?
**A.** inactive

**Q.** How did the Potency turn out when `CSc1ccc(C2c3c(oc4ccccc4c3=O)C(=O)N2CCCN2CCOCC2)cc1` (configuration not stated) was run?
**A.** inactive

**Q.** How did the Potency turn out when `CCCCNC(=O)CSc1nc2cc3c(cc2c(=O)n1CCCCCC(=O)NCc1ccc2c(c1)OCO2)OCO3` was run?
**A.** inactive

**Q.** Which Potency does the source give for `CCOc1ccc2nc(N(CCN(C)C)C(=O)c3ccc4ccccc4c3)sc2c1` here?
**A.** inactive

**Q.** With `Cc1nnc(N/N=C/c2ccccn2)[nH]c1=O` as the compound, how does the Potency read?
**A.** inactive

**Q.** With `CCCN(C(=O)Cn1cc(S(=O)(=O)N2CCN(c3ccccc3F)CC2)c2ccccc2c1=O)c1cccc(C)c1` as the compound, how does the Potency read?
**A.** inactive

**Q.** `CC1=NN(Cc2ccccc2)C(=O)/C1=C/c1ccc(N(C)C)cc1` was tested. Which Potency did it give?
**A.** 6.75 µM (active)

**Q.** For `COc1ccc(OC)c(NC(=O)c2sc3nc(C)cc(C)c3c2N)c1`, which Potency is on record?
**A.** inactive

**Q.** For `C/C(=N\NC(=O)c1ccccc1F)c1ccccn1`, which Potency is on record?
**A.** 2.39 µM (active)

**Q.** How did the Potency turn out when `CCOC(=O)c1c(NC(=O)/C=C/c2ccc(OC)cc2)sc2c1CCC(C)C2` (configuration not stated) was run?
**A.** inactive

**Q.** With `O=C(NCCc1ccco1)c1nn(Cc2ccccc2)c(=O)c2ccccc12` as the compound, how does the Potency read?
**A.** inactive

**Q.** Which Potency does the source give for `CCOc1ccc(NC(=O)Nc2ccc(N(C)C(C)=O)cc2)cc1` here?
**A.** inactive

**Q.** For `COc1ccccc1N1CCN(C(CNC(=O)C(=O)NCc2ccc(C)cc2)c2cccnc2)CC1` (configuration not stated), which Potency is on record?
**A.** inactive

**Q.** For `CCc1cc2c(=O)c(-c3ccc(F)cc3)c(C(F)(F)F)oc2cc1OCC(=O)O`, which Potency is on record?
**A.** inactive

**Q.** Which Potency does the source give for `Cc1cccc(NC(c2cccc(F)c2)c2ccc3ccc(C)nc3c2O)n1` (configuration not stated) here?
**A.** inactive

**Q.** For `CC1(C)CC(=O)c2c(n(S(=O)(=O)c3ccccc3)c3ccc(NS(=O)(=O)c4ccccc4)cc23)C1`, which Potency is on record?
**A.** inactive

**Q.** `CCc1ccccc1NC(=O)c1ccc2nc(CCc3ccccc3)oc2c1` was tested. Which Potency did it give?
**A.** inactive

**Q.** `N=c1oc2ccccc2cc1C(=O)N/N=C/c1ccccc1` was tested. Which Potency did it give?
**A.** 1.35 µM (active)

**Q.** For `Cc1ccc(-c2nc3ccccn3c2Nc2c(C)cccc2C)o1`, which Potency is on record?
**A.** inactive

**Q.** With `COc1ccc(S(=O)(=O)NC(C)C(=O)N2CCCCCC2)cc1` (configuration not stated) as the compound, how does the Potency read?
**A.** inactive

**Q.** How did the Potency turn out when `C=CCn1c(C)cc(C(=O)CN2C(=O)c3ccccc3C2=O)c1C` was run?
**A.** 1.51 µM (active)

**Q.** With `Cc1cc(NC(=O)c2ccccc2C)no1` as the compound, how does the Potency read?
**A.** 15.1 µM (active)

**Q.** `Cc1ccc2sc(NNC(=O)c3ccc4c(c3)OCCO4)nc2c1C` was tested. Which Potency did it give?
**A.** inactive

**Q.** Which Potency does the source give for `COc1ccc(-c2nnc(SCC(=O)Nc3ccccc3C)o2)cc1OC` here?
**A.** inactive

**Q.** With `O=C(Nc1ccccc1N1CCN(C(=O)c2ccccc2)CC1)c1ccc2c(c1)OCO2` as the compound, how does the Potency read?
**A.** inactive

**Q.** For `Cc1ccoc1C(=O)Nc1cccc(Oc2ccccc2)c1`, which Potency is on record?
**A.** 6.75 µM (active)

**Q.** Which Potency does the source give for `CCn1c(/C=N/NC(=O)c2ccc(OC)cc2)nc2ccccc21` here?
**A.** 13.5 µM (active)

**Q.** Which Potency does the source give for `Cc1ccc(-c2nc(CS(=O)(=O)CC(=O)NCc3ccccc3Cl)c(C)o2)cc1` here?
**A.** inactive

**Q.** With `Cc1nn(Cc2ccc(Cl)cc2)c(Cl)c1/C=N/NC(=O)CNc1ccccc1F` as the compound, how does the Potency read?
**A.** inactive

**Q.** How did the Potency turn out when `CN(C)C(=O)N1CCNCC1` was run?
**A.** inactive

**Q.** Which Potency does the source give for `COc1c(Cl)cc(C(=O)N(Cc2ccccc2F)C2CCS(=O)(=O)C2)cc1Cl` (configuration not stated) here?
**A.** inactive

**Q.** Which Potency does the source give for `O=C(CSc1ccc(-c2ccco2)nn1)Nc1cccc(F)c1` here?
**A.** 12 µM (active)

**Q.** `Cc1ccc2cccc(NC(=O)c3ccc(OC(C)C)cc3)c2n1` was tested. Which Potency did it give?
**A.** inactive
